From PubChem BioAssay AID1259421 (Broad Institute, 2018)
Values joined by “and” are separate entries in the source; they are usually repeats but may differ in a detail not shown here. Identical values can stand only once. The whole screen tested about 6,400 compounds, of which about 610 (9.5%) were called active. This is one part of a sample in which actives are shown more often than they occur. Rule as the data show it: active = activity change below about -70%; inconclusive = no clear call, values can overlap the other calls; inactive = above that.

Test: T. gondii ME49Luc in HeLa cells, luciferase assay, 72 h, no IFN-y (AID 1259421)
Details: stronger effect = lower value, concentration not given here
In the case of `C(=N\NC1=NCCN1)/c1c2ccccc2c(/C=N/NC2=NCCN2)c2ccccc12`, the activity change, negative = inhibition is reported as -58.3% (inactive). For `COc1cccc2c1C(=O)c1c(O)c3c(c(O)c1C2=O)C[C@@](O)(C(=O)CO)C[C@@H]3O[C@H]1C[C@H](N)[C@H](O)[C@H](C)O1`, the activity change, negative = inhibition was -78.1% (active) and -79.4% (active). For `CN(C)N=Nc1ccc(C(=O)O)cc1`, the activity change, negative = inhibition was 17.4% (inactive). For `COc1ccc(F)c(F)c1C(=O)c1cnc(NC2CCN(S(C)(=O)=O)CC2)nc1N`, the activity change, negative = inhibition was -87.7% (active). With `O=c1[nH]cc(F)c(=O)[nH]1` the activity change, negative = inhibition was -79.7% (active) and -73.9% (active). In the case of `CC(C)(C)NC[C@@H](O)COc1nsnc1N1CCOCC1`, the activity change, negative = inhibition is reported as 15.6% (inactive) and -4.63% (inactive). In the case of `COc1cc(OC)c2c(OC)c(-c3ccc4c(c3)OCO4)c(=O)oc2c1`, the activity change, negative = inhibition is reported as -77.7% (active). In the case of `CC(C)C(N)=O`, the activity change, negative = inhibition is reported as 7.84% (inactive). With `CCN1CCN(Cc2ccc(Nc3ncc(F)c(-c4cc(F)c5nc(C)n(C(C)C)c5c4)n3)nc2)CC1` the activity change, negative = inhibition was -82.7% (active). For `Cc1cc(OCc2nnc(SC3CCCC3)n2-c2cccnc2)ccc1-c1ccc(S(C)(=O)=O)cc1`, the activity change, negative = inhibition was -79.2% (active). With `Cc1nc2ccc(CN(C)c3ccc(C(=O)N[C@@H](CCC(=O)O)C(=O)O)s3)cc2c(=O)[nH]1` the activity change, negative = inhibition was -4.51% (inactive). For `CCC[C@H](NC(=O)[C@@H]1[C@H]2CCC[C@H]2CN1C(=O)[C@@H](NC(=O)[C@@H](NC(=O)c1cnccn1)C1CCCCC1)C(C)(C)C)C(=O)C(=O)NC1CC1`, the activity change, negative = inhibition was -72.4% (active). With `CN(C)CCC1(c2ccc(Cl)cc2)Cc2ccccc2C(=O)O1` (stereo not given) the activity change, negative = inhibition was 24.4% (inactive) and 4.82% (inactive). With `O=C1C(=O)C(C2CCC(c3ccc(Cl)cc3)CC2)C(=O)c2ccccc21` (stereo not given) the activity change, negative = inhibition was -68.3% (inactive) and -68.8% (inactive). For `CC(=O)NCCc1c(Cc2ccccc2)[nH]c2ccccc12`, the activity change, negative = inhibition was -2.39% (inactive). In the case of `CCCC(=O)O[C@@]1(C(=O)COC(C)=O)CC[C@H]2[C@@H]3C[C@H](F)C4=CC(=O)C=C[C@]4(C)[C@]3(F)[C@H](O)C[C@@]21C`, the activity change, negative = inhibition is reported as 6.24% (inactive). For `CCN(CC)CCCC(C)Nc1nc(C)cc(Nc2ccc3nc(C)cc(N)c3c2)n1` (stereo not given), the activity change, negative = inhibition was -14.9% (inactive). In the case of `COc1cc2c(cc1OC)[C@@H]1CC(=O)[C@@H](CC(C)C)CN1CC2`, the activity change, negative = inhibition is reported as 11.3% (inactive) and 8.82% (inactive). For `CC1(C)C2CC[C@]3(C)C(C(=O)C=C4[C@H]5C[C@@](C)(C(=O)O)CC[C@]5(C)CC[C@]43C)[C@@]2(C)CC[C@@H]1O` (stereo not given in full), the activity change, negative = inhibition was 1.01% (inactive). In the case of `Cn1cnnc1Sc1c([N+](=O)[O-])ncn1C`, the activity change, negative = inhibition is reported as 23.4% (inactive) and 9.93% (inactive).
